# How the values were obtained:
# Format in all cases: functional
# Plasmodium falciparum [1] = assay: GSK_TCMDC: Inhibition of Plasmodium falciparum 3D7 in whole red blood cells, using parasite LDH activity as an index of growth. Test compounds present at 2uM
# Plasmodium falciparum [2] = assay: GSK_TCMDC: Inhibition of Plasmodium falciparum Dd2 in whole red blood cells, using parasite LDH activity as an index of growth. Test compounds present at 2uM
# HepG2 = assay: GSK_TCMDC: Percent inhibition of human HepG2 cell line. Test compounds present at 10uM.
SMILES,Inhibition (Plasmodium falciparum [1]) [%],Inhibition (Plasmodium falciparum [2]) [%],Inhibition (HepG2) [%]
O=C(Nc1ccccc1)N(Cc1cccc(-c2ccc(CNC3CCCC3)cc2)c1)C1CCN(Cc2ccccc2)CC1.O=C(O)C(F)(F)F,100,96,100
CCCC(=O)Nc1ccc(OCCN(Cc2ccccc2OC(F)(F)F)c2ccc(C(F)(F)F)c(C#N)c2)cc1,85,97,0
Cc1cc(CNCCCCCCCNCc2ccc(-c3ccccc3)cc2)ccc1O,97,6,49
COc1ccc(NC(=O)NC2CCN(CCCCCNC(=O)/C=C/c3ccc(Cl)c(Cl)c3)CC2)cc1,96,1,5
Nc1ncc(-c2cccc(F)c2)cc1-c1nc2cc(F)ccc2[nH]1.O=C(O)C(F)(F)F,100,88,54
Cc1[nH]c(C)c(-c2ccc(CCc3cccc(C(F)(F)F)c3)nc2)c(=O)c1Cl,99,97,28
Oc1ccccc1CN1CCCC(COC(c2ccc(F)cc2)c2ccc(F)cc2)C1 (centres undefined),97,98,19
NCC1CCCN1Cc1ccc(-c2ccc(-c3nc4cc(C(F)(F)F)ccc4[nH]3)cc2)cc1.O=C(O)C(F)(F)F (centres undefined),100,98,35
Brc1ccc(Nc2ccnc3cc(-c4nccs4)ccc23)cc1Oc1ccnc2cc(-c3nccs3)ccc12,91,83,15
CCCC(=O)NC(NC(=S)Nc1ccc([N+](=O)[O-])cc1)C(Cl)(Cl)Cl (centres undefined),93,14,10
O=C(Cc1cccs1)NCC(c1ccccc1Cl)c1c[nH]c2ccccc12 (centres undefined),91,56,12
Cc1cc(O)c(CNC2CCCCC2)cc1C.Cl,95,95,6
CN(C)c1ccc(-c2nnc(Sc3ccc(C#N)c([N+](=O)[O-])c3)n2Cc2ccco2)cc1,95,79,3
CN1CCN(CC(=O)Nc2ccc(-c3cccc(-c4nc5cc(F)ccc5[nH]4)c3)cc2)CC1,100,100,18
CC(C)CN1C(=O)c2ccc(C(=O)Nc3nccs3)cc2C1=O,89,0,3
O=C(O)C(F)(F)F.c1cc(CNCCc2ccncc2)cc(-c2csc(-c3nc4ccccc4[nH]3)c2)c1,100,99,16
O=C(NCCCCCCNCc1ccc(-c2ccccc2)cc1)Nc1ccc(Cl)c(Cl)c1,90,2,14
Cc1cc2[nH]c(-c3ccc(C(=O)NCCCN4CCN(c5cccc(Cl)c5)CC4)cc3)nc2cc1Cl,98,73,1
Cc1ccc(CNC(=O)[C@H](CC(C)C)Nc2cc(C)nc(NCC3CCCCC3)n2)cc1.O=C(O)C(F)(F)F,96,44,6
O=C(/C=C/c1ccc(Cl)c(Cl)c1)NCC[C@@H]1C[C@H]1CCN1CCC(c2c[nH]c3ccccc23)CC1,96,22,98
COc1cc(C)nc2ccc(NC(=O)c3cc([N+](=O)[O-])cc([N+](=O)[O-])c3)cc12.Cl,100,94,0
CC(C)(C)c1ccc(-c2cc(C(=O)N[C@@H](CO)C(=O)O)on2)cc1.CC(C)(C)c1ccc(-c2nocc2C(=O)N[C@@H](CO)C(=O)O)cc1,87,0,1
Clc1ccc2c(NCCc3ccccn3)ccnc2c1,92,72,13
COc1ccc(NC(=O)Nc2ccc(-c3cccc(-c4nc5ccccc5[nH]4)c3)cc2)cc1,99,41,44
CN1CCC(N2CCN(Cc3cccc(-c4ccc(-c5nc6ccccc6[nH]5)cc4)c3)CC2)CC1.O=C(O)C(F)(F)F,100,99,56
COc1ccc(/C=C/C(=O)N2CCc3cc4nccc(N5CCN6CCC[C@H]6C5)c4cc32)cc1,100,98,0
Cc1cc(C(=O)CN2C(=O)NC3(CCOc4ccccc43)C2=O)c(C)n1Cc1ccco1 (centres undefined),93,42,13
CCCCc1cc(=O)oc2cc(C)cc(OCc3ccccc3F)c12,92,78,8

# Reference: ChEMBL document CHEMBL1157539, “Thousands of chemical starting points for antimalarial lead identification” (Nature, 2010)
